According to PubChem BioAssay AID1224817 (Yan Lab, Georgia Cancer Center, Augusta University, 2016):
Several values for one entry are separate records, joined by “and”; a condition that tells them apart may be missing. Equal entries are not always repeated. Among all 2,000 compounds or so, about 25 (1%) were called active.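 Rule for the calls: active = log2 luciferase ratio at or below -0.5849, meaning signal at two thirds of solvent-only control or lower; inactive = the rest.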 The full list was thinned out, with actives kept by preference.

Experiment: eIF4E expression suppression, luciferase knock-in reporter – cell-based, HT1080, primary screen (AID 1224817);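 note: luciferase reports endogenous eIF4E expression since it is co-expressed from the native EIF4E locus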
Details: HT1080 EIF4E-luc2 knock-in reporter, 16 h, at 2.5 µM, active compounds read low

log2 luciferase activity ratio, inactive:
O=C1OC(c2ccc(O)c(-c3ccccc3)c2)(c2ccc(O)c(-c3ccccc3)c2)c2c(Cl)c(Cl)c(Cl)c(Cl)c21 -0.153
O=[N+]([O-])c1cc(Cl)cc2c1nc(NCCO)c1ccccc12 0.0337
COc1ccc(CNC(C)C(=O)O)cc1 (stereo unspecified) -0.198
O=C(O)CCSC1=NCCN1 -0.275
COc1ccc2nc3cc(Cl)ccc3c(Nc3ccc(O)c(CN4CCN(C)CC4)c3)c2c1 0.0343
O=C(CSc1nc2ccccc2s1)c1sc2sc3ccccc3[n+]2c1[O-] 0.244
CNC(c1ccncc1)C(NC)c1ccncc1 (stereo unspecified) 0.0459
O=C1c2cccc(O)c2C(=O)c2c(OC3OC(CO)C(O)C(O)C3O)cccc21 (stereo unspecified) -0.141
Cc1ccc(S(=O)(=O)OCC(=O)O)cc1 0.01
Nc1ccccc1N=Nc1c(S(=O)(=O)O)cc2cc(S(=O)(=O)O)cc(O)c2c1O -0.0279
C=C1C(=O)OC2C1C(OC(=O)/C(C)=C/COC(C)=O)CC1(CO1)C1C(O)C=C(C)C21 (stereo unspecified) -0.477
Cc1nc(CN2CCCCC2)c(O)c(=O)[nH]1 -0.0244
NC(N)=NC(N)=Nc1ccc(S(N)(=O)=O)cc1 -0.0076
CC(=O)[C@H]1CC[C@@H]2[C@]1(C)CC=C1[C@]23C=C[C@]2(C[C@@H](O)CC[C@]12C)C(C(=O)O)C3C(=O)O (stereo partly specified) -0.137
CCCNc1ncnc2[nH]ncc12 -0.531
OCCNc1ncnc2c1ncn2C1OC(CO)C(O)C1O (stereo unspecified) -0.0424
CN(C)Cc1c[nH]c2nc[nH]c(=O)c12 0.205
O=C(O)C(=O)/C=C(\O)c1ccc(Br)cc1 -0.065
CN(C)CCCn1c2c3ccccc3ccc2c2oc(=O)c3ccccc3c21 -0.461
Nc1ccc(N=Nc2ccc(-c3ccc(O)cc3)cc2)c2ccc(S(=O)(=O)O)cc12 0.247
CN(CCc1ccccn1)c1ccc2c(c1)C(=O)c1ccccc1-2 0.213
COc1ccc(C[N+](C)(C)N)cc1OC -0.225
Ic1ccc2c(c1)N(c1ccccc1)c1cc(N=c3ccc4nc5ccc(I)cc5n(-c5ccccc5)c-4c3)ccc1N2 0.338
CC1(C)C(CC(=O)O)CCCC1CC(=O)O (stereo unspecified) -0.193
NC(=O)/C(=C\c1ccncc1)c1cccc2ccccc12 -0.0804
O=C(N/N=C/c1ccc2c(c1)CCC2)c1ccccc1O 0.157
C/C(=N\[N+](C)(C)C)c1ccc(C)c(C)c1 -0.284
O=C1Nc2ccccc2/C1=N\[O-].O=C1Nc2ccccc2/C1=N\[O-].[Cu+2] 0.0071
NNC(=O)CCc1ccc2ccc3ccccc3c2c1 -0.0063
Cn1c([N+](=O)[O-])cnc1CN1CCN(CCO)CC1 0.268
N=C(N)SCc1cccc2c(=O)cc(-c3ccccc3)oc12 -0.583
C=C[C@]1(C)C[C@@H](OC(=O)CO)[C@@]2(C)[C@H](C)CC[C@]3(CCC(=O)[C@H]32)[C@@H](C)[C@@H]1O 0.127
OCCN(CO)CO -0.297
CC(C)(C)c1cc(Br)c(O)c(CN(Cc2cc(C(C)(C)C)cc(Br)c2O)C2CCCCC2)c1 0.147
Fc1cccc(Cl)c1/C=N\N=C1c2ccccc2-c2ccccc21 -0.123
NC(Cc1c[nH]c2ccc([N+](=O)[O-])cc12)C(=O)O (stereo unspecified) 0.208
O=[N+]([O-])c1nccn1CC(O)CN1CCCCC1 (stereo unspecified) 0.364
N=C(CC(=O)Nc1ccccn1)c1ccccc1 0.825
CC(=O)Nc1cc(CN2CCCCC2)c(O)c2ncccc12 -0.0787
NC(N)=NC(N)=Nc1c(F)c(F)c(F)c(F)c1F 0.115
O=S(=O)(O)C(c1ccccc1)C(O)c1ccccc1 (stereo unspecified) -0.161
CC1/C=C/C=C/CC/C=C/C=C/C=C/C=C/C(OC2OC(C)C(O)C(N)C2O)CC2OC(CC(O)C(O)CCC(O)CC(O)CC(O)CC(=O)OC(C)C(C)C1O)CC(O)C2C(=O)O (stereo unspecified) -0.0951 and -0.0559
C[N+](C)(C)/N=C/c1ccc(O)c(O)c1 -0.303
O=C(O)CC(C(=O)O)c1ccccc1[N+](=O)[O-] (stereo unspecified) -0.346
Cc1ccc2nc(-c3ccc(NC(=O)c4ccc(N)cc4)c(S(=O)(=O)O)c3)sc2c1 0.394
OCC1OC(n2cnc3c(/C=C(/O)c4ccccc4)ncnc32)C(O)C1O (stereo unspecified) 1.58
NNC(=O)Cc1cccnc1 0.269
Cc1cc(=Nc2ccc3c(c2)c(N)cc(C)[n+]3C)nc(N)n1C -0.0953
Cn1cc(NC(=O)c2cc(NC(=O)c3cc(NC=O)cn3C)cn2C)cc1C(=O)NCCC(=N)N -0.0884
CS(=O)(=O)Nc1ccc(Nc2c3ccccc3nc3ccccc23)cc1 0.308
Oc1ccc(Cc2nccc3cc(O)c(O)cc23)cc1O -0.044
NCCSCCC(=O)O -0.0504
CC(=O)NC1CONC1=O (stereo unspecified) -0.303
CN1CCN(c2nc3c(c(=O)n(C)c(=O)n3C)n2C)CC1 -0.0962
CCCCN(c1ccccc1)c1ncnc2c1cnn2C -0.0702
O=C(Nc1ccc(Nc2ccc3c(c2)C(=O)c2ccccc2C3=O)c2c1C(=O)c1ccccc1C2=O)c1ccccc1 0.326
Clc1ccc2c(NCCNC3CCCCC3)ccnc2c1 -0.0725
COc1cc2oc3cc(=O)cc4oc(-c5ccccc5)cc(c2c2c1CCC(c1ccccc1)O2)c43 (stereo unspecified) 0.143
CN(C)CCCNc1cc(O)c2c(c1O)C(=O)c1ccccc1C2=O 1.39
CC(CSC(=N)N)C(N)=O (stereo unspecified) 0.0537
Nc1nccc(Nc2ccc(S(N)(=O)=O)cc2)n1 -0.103
Oc1c(Cl)cc(C(c2cc(Cl)c(O)c(Cl)c2)C(c2cc(Cl)c(O)c(Cl)c2)c2cc(Cl)c(O)c(Cl)c2)cc1Cl -0.198
O=c1ccc2nc3ccc(O)cc3oc-2c1 -0.212
Cc1ncc(CSC(=N)N)n1Cc1ccccc1 0.207
CC(C)CCC[C@@H](C)[C@H]1CC[C@H]2[C@@H]3CC[C@H]4C[C@H](N)CC[C@]4(C)[C@H]3CC[C@]12C 0.0721
c1ccc2cc(-c3cc(-c4cc(-c5ccc6ccccc6c5)on4)no3)ccc2c1 0.0163
OC(c1cc(C23CC4CC(CC(C4)C2)C3)nc2c(Cl)cc(Cl)cc12)C1CCCCN1 (stereo unspecified) 0.104
O=C(O)c1ccc(C(=O)O)c(C(=O)O)c1.[NH-]C1CCCCC1[NH-].[Pt+2] 0.127
COc1c2c(cc3c1[C@@H]1Oc4c(ccc(O)c4CC=C(C)C)[C@@H]1CO3)OC(C)(C)C=C2 -0.0761
NC(N)=N/N=C/c1ccc(O)c(C(=O)O)c1 0.267
Nc1nc2c(c(=O)[nH]1)NC(CCNc1ccc(C(=O)O)cc1)CN2 (stereo unspecified) -0.0715
O=C(O)C(C1NCCS1)N1C(=O)c2ccccc2C1=O (stereo unspecified) -0.326
O=C(O)[C@@H]1[C@H](C(=O)O)[C@H](C(=O)O)C[C@@H]1C(=O)O -0.306
NCC(=O)C(O)C(O)C(O)CO (stereo unspecified) 0.229
CC1(CC(=O)O)OC2CCCCCC2O1 (stereo unspecified) (tested in a mixture with another compound) 0.0163
C/C(=N\NC1=NCCN1)c1cn(C2=NCCN2)nc1C 0.0578
C[N+]1(CCC(=O)c2ccccc2)CCC2CCC(C2)C1 (stereo unspecified) 0.0296
O=C(O)CNC(=O)C1NC(C(F)(F)F)(C(F)(F)F)OC1(C(F)(F)F)C(F)(F)F (stereo unspecified) 0.305
Cc1c2cccc(Sc3ccccc3)c2c2c3c(cccc13)[S+](c1ccccc1)C2 (stereo unspecified) 0.38
Nc1ccc(S(=O)(=O)NCCS(=O)(=O)O)cc1 -0.13
CC(C)=CCNc1ncnc2c1c(C#N)cn2C1OC(CO)C(O)C1O (stereo unspecified) -0.135
Cc1nn(-c2ccc(S(=O)(=O)[O-])cc2)c([O-])c1N=[N+](C)c1ccc(-c2ccc(N=Nc3ccc4c(S(=O)(=O)[O-])cc(S(=O)(=O)[O-])c(N)c4c3[O-])c([O-])c2)cc1[O-].[Cu+2].[Cu+2].[Na+] 0.162
O=S1(=O)C(c2ccccc2)C(N2CCCCC2)C1C1CC2c3ccccc3C1c1ccccc12 (stereo unspecified) 0.456
CC1(C)CC23C4COC(=O)C2CCC1C3CC4=O (stereo unspecified) 0.113
C=C1C(=O)OC2CC(C)C3(O)CCC(=O)C3(C)CC12 (stereo unspecified) -0.237

log2 luciferase activity ratio, active:
CCOc1ccc2c(ccc(/C=C\c3cc(C)c4cccnc4c3O)[n+]2C)c1 -0.823
Cc1c2ccccc2c(CSC(=N)N)c2ccccc12 -2.19
CN(C)c1ccc2nc3c(C(=O)O)cc(=O)c(O)c-3oc2c1 -2.21
Nc1nc(Cl)cc(NCCO)n1 -0.615
Cc1ccc(C)c(C2NC(=O)c3ccccc3N2)c1 (stereo unspecified) -0.685
Cn1cnc([N+](=O)[O-])c1Sc1nc(N)nc2c1ncn2C1CC(O)C(CO)O1 (stereo unspecified) -0.645
C[C@@H]1C(=O)C[C@H]2C(C)(C)CCC[C@]2(C)[C@@]1(O)CCc1ccoc1 -0.608
O=C(O)CNc1ccc(C(=O)O)cc1 -0.647
COC1/C=C\C=C(/C)C(=O)NC2=CC(=O)C(N)=C(CC(C)CC(OC)C(O)C(C)C=C(C)C1OC(N)=O)C2=O (stereo unspecified) -1.05
COc1cccc2c1C(CO)N1C(C#N)C3CC(C(=O)O)C(C1C2)N3C (stereo unspecified) -1.55
O=C1N[C@@H]([C@H]2CC[C@H](Cl)CN2)C(=O)N[C@H]1[C@H]1CC[C@H](Cl)CN1 -0.835
